Reference: PubChem BioAssay
The source made the active and inactive calls.

How the values were obtained:
[1] = test system: Plasmodium falciparum Sir2 (PF13_0152, Sir2A); experiment: pfSir2 binders on small-molecule microarrays, primary screen, biochemical, small-molecule microarray, 635 nm fluorescence (AID 1098); conditions: small-molecule microarray binding, fluorescence 635 nm; higher = more signal;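 further: score merges spot fluorescence intensity with its signal-to-noise ratio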
[2] = small-molecule microarray binders of probe aDKK1, primary screen, biochemical, biotinylated probe, 635/667 nm fluorescence (AID 1099); conditions: higher = more signal;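 further: score merges 667nm spot fluorescence with signal to noise across triplicate slides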
[3] = small-molecule microarray binders of probe aCHRDL2, primary screen, biochemical, biotinylated probe, 635/667 nm fluorescence (AID 1100); conditions: higher = more signal
[4] = splicing luciferase reporter signal modulators, primary screen, spliceosome inhibition project, cell-based, HEK293, splice +/- reporter (AID 1101); conditions: luminescence, 24 h, higher = more signal, called active from +8 up or from −8 down;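 further: HEK293 cells carrying a splicing-competent luciferase reporter gene; test concentration not given here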
[5] = target: Fibroblast growth factor 10 (Homo sapiens) (UniProt O15520); experiment: FGF10 binders on small-molecule microarrays, primary screen, biochemical, small-molecule microarray, 635 nm fluorescence (AID 1102); conditions: FGF10 binding, fluorescence 635 nm, higher = more signal
[6] = test system: glycogen synthase kinase-3 (GSK3A per assay name; protocol says GSK3B); experiment: GSK3 binders on small-molecule microarrays, primary screen, biochemical, small-molecule microarray, 635 nm fluorescence, GSK3A (AID 1103); conditions: small-molecule microarray binding, fluorescence 635 nm; higher = more signal; further: the record names both GSK3A and GSK3B
[7] = target: Epidermal growth factor receptor (Homo sapiens) (UniProt P00533); experiment: EGFR binders on small-molecule microarrays, primary screen, biochemical, small-molecule microarray, 635 nm fluorescence (AID 1104); conditions: EGFR binding, higher = more signal;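 further: score merges 667 nm emission intensity with spot signal to noise over triplicate slides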
[8] = target: Follistatin-related protein 3 (Homo sapiens) (UniProt O95633); experiment: FSTL3 binders on small-molecule microarrays, primary screen, biochemical, small-molecule microarray, 635 nm fluorescence (AID 1105); conditions: FSTL3 binding, higher = more signal;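 further: score merges emission near 667 nm and signal to noise per printed spot across three slides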
[9] = target: Dickkopf-related protein 1 (Homo sapiens) (UniProt O94907); experiment: DKK1 binders on small-molecule microarrays, primary screen, biochemical, small-molecule microarray, 635 nm fluorescence scan (AID 1106); conditions: DKK1 binding, higher = more signal;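 further: score merges emission near 667 nm with signal to noise over three replicate slides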
[10] = test system: Inhibin beta A chain (activin A); experiment: INHBA (activin A) binders on microarrays, primary screen, biochemical, small-molecule microarray, 635 nm fluorescence scan (AID 1107); conditions: small-molecule microarray binding, higher = more signal;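 further: mouse activin A protein probed at 4.33 µg/mL on printed slides; score merges bound-protein fluorescence near 667 nm with spot signal-to-noise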
[11] = test system: Human papillomavirus type 1a protein E7 (residues 44-93); experiment: HPV1a E7 fragment binders on microarrays, primary screen, biochemical, small-molecule microarray, residues 44-93, 635 nm fluorescence (AID 1108); conditions: small-molecule microarray binding, fluorescence 635 nm; higher = more signal;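 further: E7 fragment applied at 1 µg/mL in TBST for 1 h at 4 C; score combines spot fluorescence with its signal to noise ratio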
[12] = modulators of HCV replicon luciferase signal, primary screen, HCV replication inhibitor project, Huh7 cells, luciferase reporter (AID 1109); conditions: 48 h, higher = more signal;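 further: huh7 hepatoma cells harbouring a luciferase neomycin HCV replicon reporter; luciferase luminescence as measure of HCV replicon replication; test concentration not given here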
[13] = target: Left-right determination factor 2 (Homo sapiens) (UniProt O00292); experiment: LEFTY2 binders on small-molecule microarrays, primary screen, biochemical, small-molecule microarray, 635 nm fluorescence scan (AID 1110); conditions: LEFTY2 binding, higher = more signal
[14] = target: Calmodulin-1 (Homo sapiens) (UniProt P0DP23); experiment: CALM1 binders on microarrays, EGTA buffer, profiling panel, biochemical, small-molecule microarray, Cy5-labelled CALM1 (AID 1111); conditions: Cy5-CALM1 binding fluorescence, higher = more signal;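 further: labelled calmodulin applied in Tris saline Tween buffer holding calcium plus EGTA and DTT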
[15] = target: Calmodulin-1 (Homo sapiens) (UniProt P0DP23); experiment: calcium-bound CALM1 binders on microarrays, profiling panel, artefact control for SMM control-protein annotation, biochemical, small-molecule microarray, Cy5-labelled CALM1, plus calcium (AID 1112); conditions: Cy5-CALM1 binding fluorescence, higher = more signal;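 further: score merges spot fluorescence with signal to noise from triplicate slides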
[16] = small-molecule microarray binders of probe aWnt5a, primary screen, biochemical, biotinylated probe, 635/667 nm fluorescence (AID 1113); conditions: higher = more signal;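 further: score merges 667 nm fluorescence intensity with signal-to-noise per printed feature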
[17] = small-molecule microarray binders of probe aShh, primary screen, biochemical, biotinylated probe, 635/667 nm fluorescence (AID 1114); conditions: higher = more signal;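 further: probe is biotin-labelled aShh protein from a stem cell growth factor screen; measures binding of labelled protein to compounds printed on the slide; score merges feature fluorescence at 667 nm with signal-to-noise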
[18] = small-molecule microarray binders of probe aNog, primary screen, biochemical, biotinylated probe, 635/667 nm fluorescence (AID 1115); conditions: higher = more signal;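 further: probe is biotinylated aNog protein used at 0.15 µg/mL for 1 h at 4 C; z-score combines 667 nm fluorescence of each spot with its signal to noise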
[19] = target: Torsin-1A-interacting protein 1 (Homo sapiens) (UniProt Q5JTV8); experiment: LAP1 binders from COS7 cell lysate, primary screen, small-molecule microarray, 635/667 nm fluorescence (AID 1116); conditions: COS7-hLAP1 lysate binding, 635 nm fluorescence, higher = more signal
[20] = target: Alpha-bungarotoxin (Bungarus multicinctus) (UniProt P60615); experiment: alpha-bungarotoxin binders on microarray, profiling panel, artefact control for SMM control protein annotation, biochemical, small-molecule microarray, Alexa647 label, 635/667 nm fluorescence (AID 1117); conditions: alpha-BTX-A647 binding fluorescence, higher = more signal
Chain of Alpha-bungarotoxin (Bungarus multicinctus) (P60615 whole entry, looked up): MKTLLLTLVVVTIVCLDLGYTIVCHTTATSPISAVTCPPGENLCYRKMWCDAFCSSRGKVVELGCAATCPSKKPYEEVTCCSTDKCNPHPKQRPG

Chain of Left-right determination factor 2 (Homo sapiens) (O00292 whole entry, looked up): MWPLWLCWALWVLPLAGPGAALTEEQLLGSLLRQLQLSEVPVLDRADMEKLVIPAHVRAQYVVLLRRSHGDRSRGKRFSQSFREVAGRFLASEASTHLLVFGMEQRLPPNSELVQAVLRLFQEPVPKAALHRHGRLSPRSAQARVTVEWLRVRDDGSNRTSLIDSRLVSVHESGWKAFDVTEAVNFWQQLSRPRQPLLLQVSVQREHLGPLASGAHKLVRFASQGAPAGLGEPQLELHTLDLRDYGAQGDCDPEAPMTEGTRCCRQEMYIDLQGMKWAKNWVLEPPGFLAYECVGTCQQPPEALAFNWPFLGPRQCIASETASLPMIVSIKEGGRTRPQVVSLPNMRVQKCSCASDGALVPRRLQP
Chain of Epidermal growth factor receptor (Homo sapiens) (P00533 whole entry, looked up): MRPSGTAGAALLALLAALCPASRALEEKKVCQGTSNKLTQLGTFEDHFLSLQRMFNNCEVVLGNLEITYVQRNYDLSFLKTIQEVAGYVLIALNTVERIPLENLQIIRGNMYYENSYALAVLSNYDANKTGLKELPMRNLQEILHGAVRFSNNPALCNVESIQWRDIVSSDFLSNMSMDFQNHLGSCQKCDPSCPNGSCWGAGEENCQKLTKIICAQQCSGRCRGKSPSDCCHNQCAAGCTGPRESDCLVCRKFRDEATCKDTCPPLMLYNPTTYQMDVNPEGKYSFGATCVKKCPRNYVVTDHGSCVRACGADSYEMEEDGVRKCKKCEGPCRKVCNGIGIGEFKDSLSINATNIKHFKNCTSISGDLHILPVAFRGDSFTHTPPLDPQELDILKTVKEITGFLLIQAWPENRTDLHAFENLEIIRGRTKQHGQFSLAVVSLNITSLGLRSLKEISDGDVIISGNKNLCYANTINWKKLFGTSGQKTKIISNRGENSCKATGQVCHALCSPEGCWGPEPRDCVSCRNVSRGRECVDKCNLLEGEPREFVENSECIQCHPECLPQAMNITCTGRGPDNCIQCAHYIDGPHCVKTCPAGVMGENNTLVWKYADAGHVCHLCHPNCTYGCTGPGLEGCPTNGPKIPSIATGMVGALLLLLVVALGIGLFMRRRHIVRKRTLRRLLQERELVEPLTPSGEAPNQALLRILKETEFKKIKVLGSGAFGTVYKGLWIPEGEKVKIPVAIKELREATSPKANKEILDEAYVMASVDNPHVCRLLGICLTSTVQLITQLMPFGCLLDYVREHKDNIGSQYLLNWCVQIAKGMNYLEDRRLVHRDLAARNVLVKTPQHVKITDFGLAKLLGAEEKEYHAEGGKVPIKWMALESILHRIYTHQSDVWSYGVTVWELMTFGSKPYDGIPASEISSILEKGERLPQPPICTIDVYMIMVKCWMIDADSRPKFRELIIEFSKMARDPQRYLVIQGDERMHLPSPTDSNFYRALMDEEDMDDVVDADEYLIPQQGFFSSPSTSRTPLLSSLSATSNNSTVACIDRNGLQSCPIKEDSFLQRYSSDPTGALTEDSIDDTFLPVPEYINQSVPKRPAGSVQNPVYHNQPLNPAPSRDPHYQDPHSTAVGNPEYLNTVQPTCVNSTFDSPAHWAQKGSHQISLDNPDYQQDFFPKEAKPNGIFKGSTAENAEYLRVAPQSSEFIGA
Chain of Follistatin-related protein 3 (Homo sapiens) (O95633 whole entry, looked up): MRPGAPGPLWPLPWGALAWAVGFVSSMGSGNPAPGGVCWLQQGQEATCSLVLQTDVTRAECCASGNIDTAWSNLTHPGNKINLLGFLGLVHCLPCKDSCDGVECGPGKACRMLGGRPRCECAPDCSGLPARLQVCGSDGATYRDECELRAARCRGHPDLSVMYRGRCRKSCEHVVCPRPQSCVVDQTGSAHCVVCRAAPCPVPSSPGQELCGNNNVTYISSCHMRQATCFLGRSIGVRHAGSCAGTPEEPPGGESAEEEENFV
Chain of Dickkopf-related protein 1 (Homo sapiens) (O94907 whole entry, looked up): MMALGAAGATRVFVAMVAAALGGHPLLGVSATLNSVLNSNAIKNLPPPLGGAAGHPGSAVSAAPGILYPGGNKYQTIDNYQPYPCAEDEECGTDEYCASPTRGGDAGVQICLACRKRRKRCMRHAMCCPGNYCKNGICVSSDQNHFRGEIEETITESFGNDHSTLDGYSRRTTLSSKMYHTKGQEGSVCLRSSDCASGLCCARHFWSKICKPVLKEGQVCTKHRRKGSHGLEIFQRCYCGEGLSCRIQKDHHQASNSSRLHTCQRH
Chain of Fibroblast growth factor 10 (Homo sapiens) (O15520 whole entry, looked up): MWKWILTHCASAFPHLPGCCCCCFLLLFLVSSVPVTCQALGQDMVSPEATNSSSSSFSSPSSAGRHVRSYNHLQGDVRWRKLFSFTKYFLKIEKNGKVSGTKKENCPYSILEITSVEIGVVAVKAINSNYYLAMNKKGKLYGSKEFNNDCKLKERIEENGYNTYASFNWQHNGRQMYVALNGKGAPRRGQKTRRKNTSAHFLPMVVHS
Chain of Torsin-1A-interacting protein 1 (Homo sapiens) (Q5JTV8 whole entry, looked up): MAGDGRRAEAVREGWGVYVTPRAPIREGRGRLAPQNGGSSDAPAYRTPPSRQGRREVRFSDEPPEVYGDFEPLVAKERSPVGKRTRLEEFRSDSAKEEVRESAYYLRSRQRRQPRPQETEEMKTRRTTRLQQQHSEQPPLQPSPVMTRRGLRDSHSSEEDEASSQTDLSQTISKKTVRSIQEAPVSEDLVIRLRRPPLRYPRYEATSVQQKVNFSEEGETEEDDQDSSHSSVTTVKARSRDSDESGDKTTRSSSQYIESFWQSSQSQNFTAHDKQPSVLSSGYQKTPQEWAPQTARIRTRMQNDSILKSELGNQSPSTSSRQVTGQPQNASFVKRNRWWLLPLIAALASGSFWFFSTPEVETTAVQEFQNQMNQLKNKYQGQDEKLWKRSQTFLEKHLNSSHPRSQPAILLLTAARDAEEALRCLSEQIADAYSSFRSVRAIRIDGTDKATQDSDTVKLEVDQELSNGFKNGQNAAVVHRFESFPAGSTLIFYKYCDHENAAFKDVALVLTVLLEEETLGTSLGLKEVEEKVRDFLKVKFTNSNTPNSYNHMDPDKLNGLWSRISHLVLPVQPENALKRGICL

Structure (SMILES)	composite z-score [1]	composite z-score [2]	composite z-score [3]	z-score [4]	composite z-score [5]	composite z-score [6]	composite z-score [7]	composite z-score [8]	composite z-score [9]	composite z-score [10]	composite z-score [11]	z-score [12]	composite z-score [13]	composite z-score [14]	composite z-score [15]	composite z-score [16]	composite z-score [17]	composite z-score [18]	composite z-score [19]	composite z-score [20]
CCCNC(=O)[C@@H]1c2ccccc2C(=O)N(CC23CC4CC(CC(C4)C2)C3)[C@H]1c1ccc(CO)cc1	1.6	0.831	0.718	-0.254 (inactive)	1.12	1.15	0.457	1.23	1.11	0.425	0.772	-1.15	1.03	0.992	0.489	0.189	0.265	0.697	0.986	0.88
C=CCNC(=O)[C@H]1[C@@H]2C(=O)O[C@@H](c3ccccc3)[C@@H](c3ccccc3)N2[C@@H](c2ccc(OCCO)cc2)[C@]12C(=O)N(C(=O)OCCOC)c1ccc(C#CC3=CCCCC3)cc12	1.39	0.0825	-0.0093	-1.98 (inactive)	1.17	1.31	0.475	1.11	0.522	0.373	-0.192	-1.94	0.652	1.28	0.171	0.0243	0.0141	-0.038	2.23	2.5
[N-]=[N+]=Nc1ccccc1[C@H]1OC(c2ccc(OCCCO)cc2)=N[C@@]1(Cc1ccccc1)C(=O)NCc1ccccc1	0.427	0.243	0.712	-1.72 (inactive)	0.776	1.12	-0.0565	0.643	0.865	0.774	1.4	-3.14	0.364	0.503	-0.171	-0.0492	0.0723	-0.261	0.832	0.421
C=CCN1C(=O)[C@@]2(O[C@@H](CCO)[C@H]([Si](C)(C)c3ccc(OC)cc3)[C@H]2C)c2cc(NC(=O)[C@H](C)O)ccc21	1.53	-0.474	-0.0061	-2.46 (inactive)	1.26	1.3	-0.242	0.254	0.147	-0.156	1.37	-3.03	0.256	0.929	-0.377	0.0279	0.0639	-0.21	1.2	0.175
C=CCNC(=O)[C@H]1[C@@H]2C(=O)O[C@@H](c3ccccc3)[C@@H](c3ccccc3)N2[C@@H](c2ccc(O)cc2)[C@]12C(=O)N(C(=O)OCCOC)c1ccc(C#CC3(O)CCCCCC3)cc12	1.35	0.263	0.468	0.0928 (inactive)	0.385	0.716	0.228	0.33	0.138	1.09	0.739	-0.302	-0.326	0.487	0.205	-0.0445	0.0469	0.268	1.16	1.2
NCCCCCCNC(=O)[C@H]1C[C@H]2C(=O)N3CCC[C@H]3C(=O)N2[C@H]1c1ccc(O)cc1	1.22	0.0237	0.134	0.089 (inactive)	0.264	0.572	0.386	0.747	0.735	0.977	-0.0863	0.0433	0.55	0.192	0.102	0.15	-0.0441	-0.28	0.999	1.05
CCCC=C(CCC)[C@@H](NS(=O)(=O)c1cccc2cccnc12)c1ccc(C(=O)OC)cc1	0.817	2.53	1.46	-0.355 (inactive)	1.58	0.0656	1.8	1.24	0.726	0.948	0.591	0.347	0.804	0.156	-0.2	1.77	0.0093	3.92	0.354	-0.0527
CCCCC(CC)C(O)C1C=CC2C(=O)NC(=O)C2N1Nc1ccccn1 (stereo not given)	0.768	0.189	0.471	1.08 (inactive)	0.327	0.493	-0.035	0.768	0.112	1.33	1.46	-0.201	0.0645	1.07	0.431	0.0919	-0.119	1.19	0.927	1.36
O=C1O[C@H](c2ccccc2)[C@H](c2ccccc2)N2[C@H]1[C@@H](C(=O)NC[C@H](O)c1ccccc1)[C@]1(C(=O)Nc3ccccc31)[C@H]2c1ccccc1OCCO	1.61	-0.0915	0.499	-2.06 (inactive)	0.561	0.447	0.0728	0.263	-0.0453	0.914	1.4	-3.34	-0.11	1.31	0.376	-0.027	1.47	2.84	1.41	2.46
C=CC[C@@]1(C(=O)NCCN2CCOCC2)N=C(c2ccc(OCCCO)cc2)O[C@@H]1c1ccccc1	1.28	0.449	0.853	-0.161 (inactive)	1.5	1.29	0.802	1.22	0.785	0.726	1.46	-1.34	0.902	-0.0984	-0.0501	0.0873	-0.0093	1	1.06	0.991
